Bioassay records (PubChem BioAssay)
Only some compounds are listed: those with a hit (about 2.8% of all), similar ones and a draw of the others.
PP5 inh – PP5 (human) phosphatase inhibition; purified PP5c, OMFP substrate fluorescence; inhibition, % at 6.7 µM; 0.18% of 320,000 active;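 active = inhibition above the campaign's mean inhibition across all tested compounds plus 3 SD, cut at about 9.5% in these data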;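 also: 0% = DMSO only and 100% = 100 µM cantharidin control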
IDE cell activ – IDE (human) activation, cell-based | P14735 | HEK cells, FAbeta-B cleavage, fluorescence polarization; 0% vehicle, 100% cell-free pure enzyme wells | activation, % at 5.96 µM | 0.073% of 340,000 active | AID 493087;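 active = activation above the mean of all tested compounds plus 3 SD, set per screening campaign, cut at about 17% in these data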
Granule exo inh – blocks lytic granule exocytosis. TALL-104 LAMP-1 surface exposure, flow cytometry; cells stimulated with thapsigargin and PMA. inhibition, % at 10 µM. 0.66% of 360,000 active. AID 651702;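 active = inhibition above about 55%, limit read from the data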
PP1 counter – PP1-alpha (human) inhibition in PP5 counter-screen | inhibition, % at 6.7 µM | 0.9% of 320,000 active | purified PP1alpha, OMFP fluorescence | P62136 | AID 2235;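 active = inhibition above the mean inhibition of all tested compounds plus 3 SD, computed separately for each screening campaign, cut at about 15% in these data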
Target sequence (P62136 whole entry, looked up): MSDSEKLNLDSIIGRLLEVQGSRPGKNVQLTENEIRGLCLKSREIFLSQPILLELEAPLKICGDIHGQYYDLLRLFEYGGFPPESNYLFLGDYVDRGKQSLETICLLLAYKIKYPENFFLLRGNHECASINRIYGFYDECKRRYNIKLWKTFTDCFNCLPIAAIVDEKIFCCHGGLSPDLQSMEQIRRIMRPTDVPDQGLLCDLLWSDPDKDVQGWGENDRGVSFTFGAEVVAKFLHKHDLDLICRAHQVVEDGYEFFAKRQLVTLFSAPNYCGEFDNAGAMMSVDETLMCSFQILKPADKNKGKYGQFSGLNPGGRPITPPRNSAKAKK
IDE cell inh – inhibits human insulin-degrading enzyme in HEK cells; inhibition, % at 5.59 µM; FAbetaB cleavage, fluorescence polarization; AID 434962; P14735; 0.41% of 320,000 active;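 active = percent inhibition above the average of all tested compounds plus 3 SD, set per screening campaign, cut at about 16% in these data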;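 also: IDE supplied by intact live HEK cells; FP after avidin binding of uncleaved biotin substrate so inhibition keeps polarization high; 0% = DMSO wells and 100% = 60 µM reference IDE inhibitor Ii1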
SKKanGAS inh – blocks kanamycin growth of S. pyogenes SKKanGAS strain | BacTiter-Glo, 6 h | inhibition, % at 7.5 µM | 1.3% of 300,000 active;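 active = mean replicate score, as percent of positive control median, at least 50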;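 also: strain carries kanamycin resistance gene driven by streptokinase promoter and grows in 40 µg/ml kanamycin; loss of luminescence reflects streptokinase promoter inhibition or plain growth inhibition; 0% = median of DMSO wells and 100% = positive control at its reference dose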
* marks the source's active call; other numbers are inactive results; . = no result given; ! = repeats disagree.

SMILES	PP5 inh	IDE cell activ	Granule exo inh	PP1 counter	IDE cell inh	SKKanGAS inh
CCN(CC)c1ccc(C(=O)OCc2cc(=O)oc3cc(O)ccc23)cc1	1	3	-3	3	5	51*
COCCCn1c(O)c(/C=C2\N=C(C#N)C(=Nc3ccc(C)cc3)O2)sc1=S	2	-12	1	-3	10	53*
CCOc1ccc(S(=O)(=O)Nc2cccc(C(=O)N3CCN(c4ccccc4O)CC3)c2)cc1	2	1	0	-3	-3	.
CSCCC(NC(=O)c1ccco1)c1nc2ccccc2[nH]1 (stereo not given)	0	5	2	-1	-1	-4
COc1cccc(C(=O)Oc2cc3c4c(c2)C(C)=CC(C)(C)N4C(=O)C3=O)c1	5	-5	19	17*	7	18
Cn1c(=O)c2[nH]c(NN=Cc3ccc(Br)cc3)nc2n(C)c1=O	.	-6	26	.	.	.
CCOC(=O)[C@]12CCCC=C1N(Cc1ccccc1)C(=O)[C@H](CC(=O)NCCc1ccccc1OC)C2	.	.	-17	.	.	.
CC(C)(C)OC(=O)[C@H](Cc1ccccc1)NC(=O)c1nc[nH]c1C(=O)N[C@@H](Cc1ccccc1)C(=O)OC(C)(C)C	7	1	5	14	-3	70*
COc1ccc(-c2nc3ccc(C)cn3c2NCc2ccccc2)cc1SC1CCCCC1	3	-1	65*	17*	-3	16
c1ccc(CN2CC[C@@H](Nc3nccn4ccnc34)C2)cc1	.	.	0	.	.	.
CCN(CC)S(=O)(=O)c1ccc(C)c(NS(=O)(=O)c2cc(/C=C/C(=O)O)cc(OC)c2OC)c1	2	8	-4	-4	5	-4
CCN1CCN(c2cc3c(cc2F)c(=O)c(C(=O)O)cn3C2CC2)CC1	0	3	-3	4	3	103*
Cc1ccc2c(c1)C(=O)CC1(CCC(C(C)(C)C)CC1)O2 (stereo not given)	2	6	11	4	3	68*
O=C1/C(=C/c2ccc(O)cc2)SC(=S)N1Cc1cccnc1	1	-19	-4	-9	22*	-7
NC(=O)c1ccc(/C(N)=N/S(=O)(=O)c2cc(C(F)(F)F)cc(C(F)(F)F)c2)cc1	1	.	0	-4	2	-7
COc1cc(/C=N/Nc2nc3ccccc3s2)cc([N+](=O)[O-])c1O	0	0	2	5	-4	54*
COc1cccc(/C=C/C(=O)OCC(=O)Nc2nnc(-c3ccccc3)o2)c1OC	.	3	1	.	.	.
O=C1c2ccccc2C(=O)N1CCCc1cn(C[C@H]2CC[C@@H]([C@@H]3CC[C@H](Cn4cc(CCCN5C(=O)c6ccccc6C5=O)nn4)O3)O2)nn1	1	-1	67*	0	2	1
N=c1n(Cc2ccc(Cl)cc2)c2ccccc2n1CC(O)COc1ccccc1 (stereo not given)	1	11	33	13	2	11
CCCc1nc(NCc2ccccc2)c(C#N)c2c1CCCC2	2	4	1	-4	0	74*
N=c1oc2ccc3ccccc3c2cc1C(N)=S	0	0	-5	-3	-4	-10
O=C(N[C@H](CO)[C@H](O)c1ccc([N+](=O)[O-])cc1)C(Cl)Cl	1	0	4	-5	-1	101*
O=C(c1ccc(OCCN2CCCCC2)cc1)c1c(-c2ccc(O)cc2)sc2cc(O)ccc12	3	5	28	16*!	8	-3
O=C1c2ccccc2C(Nc2ccc3nc(-c4cccnc4)[nH]c3c2)N1Cc1ccco1 (stereo not given)	2	18*	-4	3	-9	3
COc1ccc2nc(N3C(=O)CNC3=S)sc2c1	2	3	6	-4	-1	65*
SMILES	PP5 inh	IDE cell activ	Granule exo inh	PP1 counter	IDE cell inh	SKKanGAS inh
CC(=O)Nc1ccc(Nc2ncnc3c2cnn3-c2ccccc2)cc1	4	-2	3	-3	4	-4
Cc1ccc(C(=O)NNC(=S)NC(=O)c2ccc(Cl)cc2)cc1	0	-2	-1	4	0	100*
Cc1nn(-c2ccccc2)c(C)c1/C=N/n1c(-c2ccc(C(C)(C)C)cc2)n[nH]c1=S	6	-3	0	4	4	87*
Cc1ccc(OC/C(O)=C(\C#N)c2nc3ccccc3s2)cc1	1	-2	-17	4	-1	57*
Cc1ccc(NC(=O)CN(C)Cc2ccc(Cl)cc2)cc1	-2	1	-2	-1	-1	-2
COc1ccc(-c2c/c(=N\c3nc(-c4ccccc4)c(C)s3)c3ccccc3o2)cc1O	2	-2	19	4	3	59*
CCOC(=O)C1=C(CSc2nc(-c3ccccc3)ccc2C#N)OC(N)=C(C#N)C1c1ccc(OC)cc1 (stereo not given)	4	-7	75*	8	3	20
Cc1cccc2c(N=NC(=O)c3ccc(NS(=O)(=O)c4cccs4)cc3)c(O)[nH]c12	2	-5	0	16*	1	.
CCc1ccc(C(=O)Nc2ccc(OC)c(S(=O)(=O)N3CCOCC3)c2)cc1	1	2	-4	-1	-2	2
Cc1cccc(C)c1N(CC(=O)NCc1ccccc1)C(=O)c1csnn1	0	2	0	0	0	7
O=C(Nc1ccc(Br)cc1Cl)NC1CC1	1	1	0	3	-2	-6
Cc1nc2c(C(=O)Nc3ccc(N4CCCC(O)C4)cc3)snc2c(=O)[nH]1 (stereo not given)	1	9	-11	2	-3	59*
CCOC(=O)c1ccc(NC(=O)c2nc[nH]c2C(=O)NCCCCCNC(=O)OC(C)(C)C)cc1	6	0	-3	-4	1	64*
O=C(Nc1nnc(-c2ccc(Cl)cc2)o1)c1cccc(N2C(=O)CCC2=O)c1	4	6	0	8	8	70*
Cc1cccc(CN2CCCC(C(=O)N3CCCCC3)C2)c1 (stereo not given)	2	-1	7	-2	5	3
COc1ccc(CCNC(=O)COC(=O)c2ccc(F)c(S(=O)(=O)N3CCOCC3)c2)cc1	-1	3	-4	-5	-3	.
COc1ccc(-c2csc(NC(CO)c3nc4ccccc4n3Cc3ccc(C)cc3)n2)cc1 (stereo not given)	6	-3	-6	-1	0	31
NC(=O)CC(NC(=O)Cc1cccc2ccccc12)c1ccc(N2CCCCCCC2)c([N+](=O)[O-])c1 (stereo not given)	4	2	10	8	-2	21
CN(c1ccccc1)S(=O)(=O)c1cccc(NC(=O)COc2ccccc2)c1	4	0	-2	-1	-1	.
Cc1cc(N2CCOCC2)ccc1/C=C1\NC(=O)N(CC(=O)Nc2ccc(F)cc2)C1=O	2	0	0	9	6	6
COc1ccc2c(c1)[nH]c1c(=O)n(CCc3cnc[nH]3)cnc12	0	0	0	0	5	100*
CCCOc1ccc(/C=N/NC(=S)Nc2ccccc2[N+](=O)[O-])c(O)c1	0	.	.	15*	-3	102*
CC(C)(C)c1ccc(-c2noc(-c3ccc4c(c3)CCO4)n2)cc1	0	10	-6	-9	2	82*
